{"source": "PubChem BioAssay AID1276", "about": "(Columbia University Molecular Screening Center, 2008)", "note": "The campaign covered roughly 190,000 compounds. About 2,000 (1.1%) were called active. This is one part of a sample in which actives are shown more often than they occur. Values without a mark were called inactive.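 How the source made its calls: active means activation above a set limit, based on mean plus 3 SD of controls (cut at about 140% in these data); inconclusive means one replicate above the limit, the other below; inactive means the rest.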"}
{"assay": "APP 5'UTR reporter signal increase – luciferase, SH-SY5Y cells, primary screen (AID 1276)", "conditions": "SH-SY5Y APP 5'UTR luciferase reporter, luminescence; at 2 µM; stronger effect = higher value; zero percent = DMSO vehicle wells"}
{"smiles": "CC1=CC=CC2=N/C(=N\\S(=O)(=O)c3ccc(F)cc3F)c3ccccc3CN12", "activation": "27%"}
{"smiles": "COc1ccccc1N1CC(O)=C(c2nc3ccccc3s2)C1=N", "activation": "1.68%"}
{"smiles": "C/C(=N\\Nc1ncc(Cl)cc1Cl)c1cccs1", "activation": "154% (active)"}
{"smiles": "O=[N+]([O-])c1cc(Br)c(O)c(/C=N/Nc2nc3ccccc3s2)c1", "activation": "12.5%"}
{"smiles": "Cc1ccc(NC(=O)c2csc3c2CCCC3)cc1", "activation": "232% (active)"}
{"smiles": "O=C(Nc1ccc2c(c1)OCCO2)C1CCCN(c2ncccn2)C1", "note": "(stereo not given)", "activation": "159% (active)"}
{"smiles": "CCOC(=O)c1sc(NC(=O)c2ccncc2)nc1C", "activation": "7.58%"}
{"smiles": "CCN(CC)c1ccc2c(Nc3ccccc3)c(C=O)c(=O)oc2c1", "activation": "-11.3%"}
{"smiles": "Cc1cc(Oc2ccc(Cl)cc2)nc(SCC(=O)c2ccccc2)n1", "activation": "11.5%"}
{"smiles": "Cc1cccc(C)c1Nc1nnc(SCC(=O)Nc2sccc2C#N)s1", "activation": "-9.91%"}
{"smiles": "Cc1cccc(C(=O)N2CCCN(C(=O)c3cccc(C)c3)CC2)c1", "activation": "2.21%"}
{"smiles": "CCCCN(C(=O)COc1ccc(NC(C)=O)cc1)C1CCS(=O)(=O)C1", "note": "(stereo not given)", "activation": "6.89%"}
{"smiles": "O=C(NNC(=O)c1ccc(Cl)cc1Cl)c1cccs1", "activation": "59.2%"}
{"smiles": "COC(=O)c1sccc1NC(=O)c1csc2c1CCCC2", "activation": "-8.07%"}
{"smiles": "COc1ccc(NC(=S)N2N=CCC2c2ccccc2)cc1", "note": "(stereo not given)", "activation": "180% (active)"}
{"smiles": "O=C(CSc1ccccc1)Nc1ccc(C(=O)Nc2cccc(O)c2)cc1", "activation": "37.6%"}
{"smiles": "c1ccc(Nc2nc(N3CCOCC3)c3ccccc3n2)cc1", "activation": "7.27%"}
{"smiles": "Cc1cc(C)nc(N/N=C/c2c(C)oc3ccccc23)n1", "activation": "22.1%"}
{"smiles": "O=C(Cc1ccccc1)NNC(=O)C1CCN(c2ncccn2)CC1", "activation": "18.4%"}
{"smiles": "COc1ccc(-c2csc(Nc3ccc(O)cc3)n2)cc1", "activation": "120%"}
{"smiles": "Cc1ccnc(NC(=O)c2ccc(NC(=O)c3ccco3)cc2)c1", "activation": "79.3%"}
{"smiles": "Fc1ccc2nc(Nc3nc4c(s3)CCCC4)sc2c1", "activation": "143% (active)"}
{"smiles": "O=C(CSc1ccccc1)Nc1ccc(NC(=O)c2ccco2)cc1", "activation": "6.16%"}
{"smiles": "COC(=O)c1ccc(NC(=O)c2ccco2)cc1", "activation": "120%"}
{"smiles": "CCOC(=O)CN/C=C(\\C#N)c1ccc(F)cc1", "activation": "29.2%"}
{"smiles": "COc1ccc(-c2noc(-c3ccc(C)cc3)n2)cc1", "activation": "38.2%"}
{"smiles": "CCc1ccc2oc(-c3ccc(N)cc3)nc2c1", "activation": "141% (active)"}
{"smiles": "Cc1cc(C)n(Cc2cnc(N3CCOCC3)s2)n1", "activation": "22.6%"}
{"smiles": "O=C(/C=C/c1ccccc1)c1ccoc1", "activation": "0.93%"}
{"smiles": "Cc1cccc(-n2c(=O)c3c(C)c(C)sc3n(CC(N)=O)c2=O)c1", "activation": "-15.7%"}
{"smiles": "Cc1nc2ccccc2nc(=O)c1NNc1ccc([N+](=O)[O-])cc1", "activation": "-4.38%"}
{"smiles": "Cc1nn2cc(-c3ccc(Cl)cc3)cnc2c1Br", "activation": "208% (active)"}
{"smiles": "CCOc1ccc(Nc2nc(Cl)nc(N3CCN(c4ccc(OC)cc4)CC3)n2)cc1", "activation": "-9.55%"}
{"smiles": "CC1CN(C(=S)SCC(=O)c2ccccc2)CC(C)O1", "note": "(stereo not given)", "activation": "-2.53%"}
{"smiles": "C/C(=C\\C(=O)c1ccc(Br)cc1)N1CCCCC1", "activation": "-20.4%"}
{"smiles": "CC(C)n1c(O)c(N=Nc2ccccn2)c2ccccc21", "activation": "3.63%"}
{"smiles": "COc1cccc(/C=C/c2ccc3ccccc3n2)c1OC(C)=O", "activation": "131%"}
{"smiles": "O=C(Nc1nc2ccc([N+](=O)[O-])cc2s1)c1ccc(S(=O)(=O)N2CCCc3ccccc32)cc1", "activation": "2.11%"}
{"smiles": "O=C(c1cc(-c2cccs2)on1)N1CCCCC1", "activation": "138% (active)"}
{"smiles": "N/C(=N\\OC(=O)c1ccc([N+](=O)[O-])cc1)c1ccccn1", "activation": "149% (active)"}
{"smiles": "CC[n+]1c(C)n(-c2ccccc2)c2ccc(NC(C)=O)cc21", "activation": "19.1%"}
{"smiles": "CCOCCCNC(=O)C(=O)NCCCOCC", "activation": "-1.33%"}
{"smiles": "CCC(C)NCC(=O)Nc1ccc([N+](=O)[O-])cc1C(=O)Nc1ccccc1F", "note": "(stereo not given)", "activation": "-0.05%"}
{"smiles": "CCCC1(C(=O)OC)NC(c2ccco2)C2C(=O)N(C)C(=O)C21", "note": "(stereo not given)", "activation": "9.69%"}
{"smiles": "Cc1cccc(-n2ncc3c(N4CCc5ccccc54)ncnc32)c1", "activation": "25.5%"}
{"smiles": "Cc1csc(SCC(=O)Nc2sccc2C#N)n1", "activation": "192% (active)"}
{"smiles": "O=C(/C=C\\c1cn(-c2ccccc2)nc1-c1cccs1)N1CCOCC1", "activation": "-5.12%"}
{"smiles": "O=c1c2c(nc3nc[nH]n13)CCC2", "activation": "3.94%"}
{"smiles": "CCOc1nc(-c2ccc(OC)cc2)ccc1-c1noc(-c2cc(OC)c(OC)c(OC)c2)n1", "activation": "-12.3%"}
{"smiles": "COc1cc([N+](=O)[O-])ccc1NC(=O)CN1CCCC1", "activation": "-0.5%"}
{"smiles": "CCC(=O)Oc1cccc(C(=O)Nc2ccc(-c3nnc(-c4ccco4)o3)cc2)c1", "activation": "92.5%"}
{"smiles": "O=C(Nc1ccn(Cc2ccccc2)n1)c1cccc(F)c1", "activation": "197% (active)"}
{"smiles": "O=c1[nH]c2ccccc2s1", "activation": "-19.6%"}
{"smiles": "CNC(=S)N1N=C(c2ccccc2)CC1c1ccc(Br)cc1", "note": "(stereo not given)", "activation": "16.3%"}
{"smiles": "Cc1cccc(NC(=O)Nc2ccc3c(c2)OCO3)n1", "activation": "137% (active)"}
{"smiles": "COc1ccc2nc(NC(=O)c3ccc(Br)s3)sc2c1", "activation": "136% (active)"}
{"smiles": "O=C(N/N=C/c1cc2c(cc1Br)OCO2)C1COc2ccccc2O1", "note": "(stereo not given)", "activation": "-5.77%"}
{"smiles": "O=C(OCc1ccc([N+](=O)[O-])cc1)c1ccccn1", "activation": "-1.07%"}
{"smiles": "Clc1ccc2nc(CSc3ccccc3)cn2c1", "activation": "216% (active)"}
{"smiles": "CCCCCOc1ccc(/C=C/C(=O)NCCc2nc3ccccc3[nH]2)cc1OC", "activation": "-0.79%"}
{"smiles": "COc1ccccc1CNC(=O)c1ccc(SC)cc1OC", "activation": "-5.82%"}
{"smiles": "Cc1cc(C(=O)COC(=O)C2CC2)c(C)n1-c1ccc(F)cc1", "activation": "145% (active)"}
{"smiles": "O=C(Nc1ccc(N2CCOCC2)cc1)c1ccc(-c2ccccc2[N+](=O)[O-])o1", "activation": "17.6%"}
{"smiles": "Cc1cc(C)n(CCNCc2c(C(=O)N3C[C@@H](C)O[C@@H](C)C3)nc3ccc(Cl)cn23)n1", "activation": "13.1%"}
{"smiles": "c1csc(-c2nc(-c3ccncc3)no2)c1", "activation": "55.4%"}
